# From PubChem BioAssay
# Activity calls are given as the source filed them.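 Rule for the calls: active = normalized viability below 100% at a tested concentration; inactive = the rest.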
# Experiment: drug combination growth inhibition, ovarian cancer – cell-based, oncology-focused library, rucaparib conditional, profiling panel (AID 1508598)
# Settings: patient-derived ovarian cancer cells, CellTiter-Glo viability, 144 h; at 5 µM; OCI-P5x cells; without rucaparib; active compounds read low
row,Structure (SMILES),viability
1,N#CCNC(=O)c1ccc(-c2ccnc(Nc3ccc(N4CCOCC4)cc3)n2)cc1,49% (active)
2,Nc1nc(Nc2ccc(S(N)(=O)=O)cc2)nn1C(=O)c1c(F)cccc1F,13.1% (active)
3,O=C(Nc1ccccc1-c1cn2c(CN3CCNCC3)csc2n1)c1cnc2ccccc2n1,0.751% (active)
4,COc1ccc(-c2ccc3c(N4CCOCC4)nc(N4C[C@@H](C)O[C@@H](C)C4)nc3n2)cc1CO,99.4% (active)
5,CC1(C)CNc2cc(NC(=O)c3cccnc3NCc3ccncc3)ccc21,94.6% (active)
6,COc1cc2nccc(Oc3ccc(NC(=O)Nc4cc(C)on4)c(Cl)c3)c2cc1OC,82.8% (active)
7,N#Cc1c(NC(=O)c2cccc3ccccc23)sc2c1CCCC2,18.2% (active)
8,COc1ccc(-c2ccc3c(N4CCOC[C@@H]4C)nc(N4CCOC[C@@H]4C)nc3n2)cc1CO,20.8% (active)
9,Cc1cnc(NC(=O)Nc2cc(Br)c(C)cc2OC[C@@H]2CNCCO2)cn1,7.42% (active)
10,COC(=O)c1ccc2c(C(=Nc3ccc(N(C)C(=O)CN4CCN(C)CC4)cc3)c3ccccc3)c(O)[nH]c2c1,59.1% (active)
11,Cc1ccc(F)c(NC(=O)Nc2ccc(-c3cccc4[nH]nc(N)c34)cc2)c1,35.5% (active)
